Measles CPE: compounds protecting cells from measles virus cytopathic effect, primary screen, measles RdRp inhibitor project, single point, MLSMR library, absorbance. Measles virus-infected cells, CPE protection. protection (pct of control), % at 4 µM. actives 1.5% (n = 140,000); in the data active = protection mostly above about 24%, no sharp cut-off; inactive = mostly below about 26%
Cl transport mod: KCC2 cotransporter modulators, thallium flux, primary screen, cell-based, HEK293 KCC2, FluoZin-2 fluorescence, MLSMR; KCC2 cells, thallium flux FluoZin-2 fluorescence; B-score of Tl+ flux slope (higher = more flux/activation; lower = inhibition) at 10 µM; actives 2.2% (n = 190,000); AID 1456, 2008;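 active = thallium flux slope and its plate-corrected score both differing from the plate sample mean at a set confidence after two filtering rounds, in either direction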;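 note: slope of fluorescence scaled to starting intensity during 10 to 20 s after thallium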
ROMK mod: ROMK potassium channel modulators, primary screen, cell-based, thallium flux, MLSMR library | Tet-inducible ROMK, thallium flux fluorescence; actives lie on both sides | actives 2% (n = 130,000) | ATP-sensitive inward rectifier potassium channel 1 (Homo sapiens), P48048 | B-score at 10 µM;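 active = signal ratio slope over the read window, or its plate-corrected B-score, at least 3 SD from the plate mean, either direction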;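 note: B-score of the F/F0 ratio slope over 7 to 12 s after thallium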
Target sequence (P48048 whole entry, looked up): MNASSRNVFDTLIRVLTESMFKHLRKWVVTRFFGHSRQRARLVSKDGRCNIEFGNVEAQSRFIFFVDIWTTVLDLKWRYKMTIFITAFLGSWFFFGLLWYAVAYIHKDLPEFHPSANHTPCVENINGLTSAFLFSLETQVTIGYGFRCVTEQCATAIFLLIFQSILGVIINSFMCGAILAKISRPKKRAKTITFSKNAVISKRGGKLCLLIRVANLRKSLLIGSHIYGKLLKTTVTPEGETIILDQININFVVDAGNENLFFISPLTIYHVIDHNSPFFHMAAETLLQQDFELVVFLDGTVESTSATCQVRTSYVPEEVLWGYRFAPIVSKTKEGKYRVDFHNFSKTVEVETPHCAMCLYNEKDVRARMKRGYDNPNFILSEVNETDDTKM
Arbovirus anti: antivirals against arbovirus infection, primary screen, cell-based, full library, 10K replicate subset | arbovirus infection cell-based antiviral screen | inhibition, % at 10 µM | actives 0.37% (n = 200,000) | AID 1251, 2008; in the data active = inhibition above about 30%
HSV augment: enhancers of HSV replication in host cells, fold increase, host cell viability; HSV replication augmentation in cells; maximum fold increase; actives 0.005% (n = 220,000); AID 1956, 2009; in the data active = maximum fold increase above about 1.5; inconclusive = no clear call, values can overlap the other calls; tested in PC3 cells
ROMK hit retest: ROMK channel modulator hit retest, confirmation, cell-based, thallium flux, duplicate, resupplied hits; actives 54% (n = 3,000); fluorescence ratio; stronger effect = lower value; AID 1917, 2009; normalized thallium flux (F/F0 slope) at 10 µM; shares compounds with ROMK mod;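 active = Flux at 10 µM at least 3 SD below or above vehicle control mean in one or both replicates; inconclusive = no clear call, values can overlap the other calls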
Hits are given with their value. Sampled rows, rich in hits. Any-hit rate of the full collection: about 4%.

What do the screens show for `CCC[N+](CC#Cc1ccccc1)(CCC)CC(=O)c1ccc(Cl)cc1`?
Measles CPE: inactive; Cl transport mod: inactive; ROMK mod: -3; Arbovirus anti: inactive; HSV augment: inactive; ROMK hit retest: 0.063

Results for Cc1csc(/C(=N/OC(=O)c2ccco2)C(N)=O)n1 ?
Cl transport mod: inactive; HSV augment: inactive

How did Nc1cc(N)nc(SCC(=O)N2CCN(S(=O)(=O)c3ccccc3)CC2)n1 do in these assays?
Cl transport mod: inactive; HSV augment: inactive

What do the screens show for `Cc1ccccc1Cn1nc(C)c(NC(=O)/C=C/c2cnn(C)c2)c1C`?
Measles CPE: inactive; ROMK mod: 3.2; Arbovirus anti: inactive; HSV augment: inactive; ROMK hit retest: inactive

What do the screens show for `O=c1c2ccccc2c(-c2ccccc2)nn1-c1cc(Cl)cc(Cl)c1`?
Cl transport mod: inactive; HSV augment: inactive; ROMK hit retest: inactive

How did CC(C)OC(=O)NC(Nc1ccccc1C(=O)O)(C(F)(F)F)C(F)(F)F do in these assays?
Cl transport mod: inactive; HSV augment: inactive; ROMK hit retest: inactive

How did CCCCN1C(=O)/C(=C/C=C2\N(C)c3ccccc3C2(C)C)SC1=S do in these assays?
Measles CPE: inactive; Cl transport mod: inactive; ROMK mod: -4.4; Arbovirus anti: inactive; ROMK hit retest: 0.039

How did CCOC(=O)c1ccc(-n2c(O)c(/C=N/NC(=O)C3COc4ccccc4O3)c3ccccc3c2=O)cc1 (stereo unspecified) do in these assays?
Measles CPE: inactive; Cl transport mod: inactive; Arbovirus anti: inactive; HSV augment: inactive; ROMK hit retest: 0.046

What do the screens show for `O=C(Cc1cccs1)NNC(=S)NCc1ccco1`?
ROMK mod: -9.4; Arbovirus anti: inactive; HSV augment: inactive; ROMK hit retest: inactive

How did CCN(CC)S(=O)(=O)c1cccc(-c2nnc(SCc3nc4ccccc4s3)o2)c1 do in these assays?
Measles CPE: inactive; Cl transport mod: inactive; Arbovirus anti: inactive; HSV augment: inactive

What do the screens show for `CC1(C)C[C@H](O)[C@@]23C[C@@H](OC2=O)[C@]2(C)C(=CCC4[C@@]5(C)CC[C@H](O)C(C)(C)C5CC[C@]42C)[C@@H]3C1` (stereo partly specified)?
HSV augment: inactive

What do the screens show for `COc1ccc(/C=N/n2c(N)nc3ccccc32)cc1OC`?
Measles CPE: inactive; Cl transport mod: inactive; Arbovirus anti: inactive; HSV augment: inactive

How did Cc1cc(=O)[nH]c(SCc2nnc(-c3ccccc3)o2)n1 do in these assays?
Measles CPE: inactive; Cl transport mod: inactive; ROMK mod: inactive; Arbovirus anti: inactive; HSV augment: inactive

How did CSc1ncccc1C(=O)Nc1ccc(S(=O)(=O)NC2=NCCCCC2)cc1 do in these assays?
Cl transport mod: inactive; ROMK mod: inactive; Arbovirus anti: inactive; HSV augment: inactive

What do the screens show for `Cc1cccc(OCCn2c(CCCO)nc3ccccc32)c1`?
Measles CPE: inactive; Cl transport mod: inactive; ROMK mod: -2.8; Arbovirus anti: inactive; HSV augment: inactive; ROMK hit retest: 0.059

What do the screens show for `COc1ccc(C(C[N+](=O)[O-])c2c(-c3ccccc3)cc3ccccn23)cc1OC` (stereo unspecified)?
Measles CPE: inactive; Cl transport mod: inactive; ROMK mod: -3.72; Arbovirus anti: inactive; ROMK hit retest: 0.0641

What do the screens show for `CN1CCN(Cc2c(O)ccc3cc(Br)ccc23)CC1`?
Cl transport mod: inactive; ROMK mod: inactive; Arbovirus anti: inactive; HSV augment: inactive

What do the screens show for `Cc1c(C(=O)O)c2cc(O)ccc2n1-c1ccccc1`?
Measles CPE: inactive; Cl transport mod: inactive; Arbovirus anti: inactive; HSV augment: inactive

How did CC(=O)Nc1ccc(NC(=O)CCNS(=O)(=O)c2cccc3nsnc23)cc1 do in these assays?
Cl transport mod: inactive; ROMK mod: inactive; Arbovirus anti: inactive; HSV augment: inactive

How did COc1cccc(CNC(=O)C2CCN(Cc3cnn(-c4ccccc4)c3-n3cccc3)CC2)c1 do in these assays?
Measles CPE: inactive; Cl transport mod: inactive; ROMK mod: -3.5; Arbovirus anti: inactive; HSV augment: inactive; ROMK hit retest: 0.055

How did CCN1/C(=C/c2ccc3ccccc3[n+]2CC)C=Cc2ccccc21 do in these assays?
Measles CPE: inactive; Cl transport mod: inactive; ROMK mod: -4.7; Arbovirus anti: inactive; HSV augment: inactive; ROMK hit retest: 0.038

How did CCCCCNc1nc(-c2ccccc2)nc(-n2ccnc2)n1 do in these assays?
Cl transport mod: inactive; Arbovirus anti: inactive; HSV augment: inactive; ROMK hit retest: inactive

Results for Cn1c(CCNC(=O)c2ccc(Cl)c(Cl)c2)nnc1SCc1ccc(Cl)c(Cl)c1 ?
Measles CPE: inactive; Arbovirus anti: inactive; HSV augment: inactive; ROMK hit retest: inactive

How did CC1CCC2C(=O)N(c3ccc(Cc4ccncc4)cc3)C(=O)C2C1 (stereo unspecified) do in these assays?
Cl transport mod: inactive; ROMK mod: -3.1; Arbovirus anti: inactive; HSV augment: inactive; ROMK hit retest: inconclusive

What do the screens show for `COC(=O)c1cc(NC(=O)c2cccc(C(F)(F)F)c2)c(=O)oc1C`?
Cl transport mod: inactive; ROMK mod: inactive; Arbovirus anti: inactive; HSV augment: inactive

How did O=[N+]([O-])c1ccccc1NC1CCN(Cc2ccccc2)CC1 do in these assays?
Cl transport mod: inactive; ROMK mod: inactive; HSV augment: inactive

What do the screens show for `COc1cccc(/C=N/n2c(N)nc3ccccc32)c1OC`?
Measles CPE: inactive; Cl transport mod: inactive; ROMK mod: 6.6; Arbovirus anti: inactive; HSV augment: inactive; ROMK hit retest: 0.11

How did Nc1nn(-c2ccccc2)c(N)c1N=Nc1ccccc1 do in these assays?
Measles CPE: inactive; Cl transport mod: inactive; ROMK mod: 3.13; Arbovirus anti: inactive; HSV augment: inactive; ROMK hit retest: inactive

What do the screens show for `CCOc1ccc2ncc(S(=O)(=O)c3ccccc3)c(N3CCN(c4ccc(OC)cc4)CC3)c2c1`?
Measles CPE: inactive; Cl transport mod: inactive; Arbovirus anti: inactive; HSV augment: inactive

How did Cc1nc2ccccc2c(=O)n1/N=C/c1ccc2ccccc2c1O do in these assays?
Cl transport mod: inactive; HSV augment: inactive; ROMK hit retest: inactive

What do the screens show for `Cc1ccc(OCCn2c(=O)sc3ccccc32)cc1`?
Measles CPE: inactive; Cl transport mod: inactive; ROMK mod: inactive; Arbovirus anti: inactive; HSV augment: inactive

Results for CC(C)c1nc2scc(-c3ccc(Cl)cc3)c2c(=O)n1N ?
Cl transport mod: inactive; ROMK mod: inactive; HSV augment: inactive

Results for Cn1cc(CN2CCN(c3ccccc3)CC2)c2ccccc21 ?
Measles CPE: inactive; Cl transport mod: inactive; ROMK mod: -5.2; Arbovirus anti: 36; HSV augment: inactive; ROMK hit retest: 0.056

Assay outcomes (PubChem)
